Assay [1] is described as follows: Nuclear factor erythroid 2-related factor 2/antioxidant responsive element (Nrf2/ARE) small molecule agonists: qHTS cell viability counter screen in human keratinocytes (AID 1919968; active = well fitted curve in the direction sought with a large enough effect in the repeat runs; an effect the other way counts as inactive or inconclusive; note: nearly all actives have a fitted effect of over 55% in size). The procedure, abridged: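 After a 5 h attachment period, ARE-reporter keratinocytes were dosed with compounds in DMSO and then cultured 23 h at 37 C. Cell viability came from CellTiter-Fluor signal read after a further 1 h.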
On the technique in general: In qHTS, concentration-response curves come from the screen itself.

Assay [2] in a line: Nuclear factor erythroid 2-related factor 2/antioxidant responsive element (Nrf2/ARE) small molecule agonists: luciferase reporter gene qHTS assay in human keratinocytes (AID 1919969; note: nearly all actives have a fitted effect of over 35% in size; note: potency is the fitted concentration of half-maximal effect). (A reporter such as luciferase makes a cellular process visible.)
Assay [3] concerns the target Gonadotropin-releasing hormone receptor (Homo sapiens) (UniProt P30968). The experiment in a line: Human gonadotropin-releasing hormone receptor (GnRHR) small molecule agonists, calcium flux assay in GnRHR-HEK293 cells (AID 1920063). Note: nearly all actives have a fitted effect of over 35% in size. Note: potency is the fitted concentration of half-maximal effect. In short, it runs like this: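 We seeded human GnRHR-expressing HEK293 cells for 18 hours, loaded them with calcium dye for an hour at 37 C, added test compounds, and recorded fluorescence intensity kinetically for three minutes.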
A general note: A change in cytosolic calcium serves as a functional read-out for many receptors and channels.

The target of assay [4] is KiSS-1 receptor (Homo sapiens) (UniProt Q969F8). Description: Human kisspeptin (KISS1R) small molecule agonists, calcium flux assay in KISS1R-HEK293 cells (AID 1920064; active = well fitted curve in the direction sought with a large enough effect in the repeat runs; an effect the other way counts as inactive or inconclusive). The procedure, abridged:
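Kinetic calcium assay, 1 s sampling over 3 min at Ex/Em 480/540, in HEK293 cells engineered with human KISS1R; compounds delivered in DMSO after 1 h dye loading.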

The nature of assay [5]: G protein-coupled receptor (GPCR) small molecule agonists, calcium flux assay: HEK293 wild type cell line counter screen (AID 1920065). In short, it runs like this: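 Calcium-sensitive dye, loaded 1 h at 37 C into cells cultured 18 h, reports compound-evoked calcium release as fluorescence (Ex/Em 480/540), measured over 3 min. Agonist mode; 15-point titrations, triplicate.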

A short description of assay [6]: p53 small molecule agonists, cell-based qHTS assay with human liver microsomes (AID 1963577).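 Note: p53 response element beta-lactamase reporter cells with liver microsomes plus NADPH.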 In short, it runs like this:
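16 h, 37 C exposure of p53RE-bla cells to compounds with human liver microsomes and NADPH (0.5 mg/mL final each); detection via LiveBLAzer mixture, 2 h dark at room temperature.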

A short description of assay [7]: p53 small molecule agonists, cell-based qHTS assay with human liver microsomes: qHTS cell viability counter screen (AID 1963579). Note: nearly all actives have a fitted effect of over 45% in size. The procedure, abridged: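 In this multiplexed counter screen, the reporter plates were subsequently treated with CellTiter-Glo so that cell viability, reflected by luminescence, could be recorded for p53RE-bla cells dosed 16 h with compounds under microsomal activation (HLM and NADPH).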

The nature of assay [8]: p53 small molecule agonists, cell-based qHTS assay with rat liver microsomes: qHTS cell viability counter screen (AID 1963580). Note: nearly all actives have a fitted effect of over 45% in size. The procedure, abridged: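 Viability is assessed in parallel with the p53 reporter read: HCT-116 p53RE-bla cells receive compounds plus rat microsomes and NADPH (0.5 mg/mL final apiece), incubate 16 h at 37 C, and then CellTiter-Glo luminescence is recorded.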

Assay [9] is described as follows: p53 small molecule agonists, cell-based qHTS assay (AID 1963582; active = well fitted activation curve with a large enough effect in the signal ratio in the repeat runs, not every such curve was filed as active; the % refers to the signal ratio). The procedure, abridged: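 In this cell-based concentration-response screen, a p53 response element drives beta-lactamase; cells received DMSO-borne compounds after 5 h culture and were incubated a further 16 h before FRET substrate development.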
For assay [10], the target named is 5-hydroxytryptamine receptor 2A (Homo sapiens) (UniProt P28223). Description: 5-hydroxytryptamine receptor 2A (HTR2A) small molecule antagonists, cell-based qHTS assay (AID 1963586). Note: nearly all actives have a fitted effect of over 45% in size. In short, it runs like this: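 Antagonist-mode intracellular calcium assay: DOI (4 nM) added after 5 min compound pre-incubation at room temperature to dye-loaded HTR2A-CHO cells. Fluorescence followed for 3 min, sampled every second.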
Sequence of 5-hydroxytryptamine receptor 2A (Homo sapiens) (P28223 whole entry, looked up): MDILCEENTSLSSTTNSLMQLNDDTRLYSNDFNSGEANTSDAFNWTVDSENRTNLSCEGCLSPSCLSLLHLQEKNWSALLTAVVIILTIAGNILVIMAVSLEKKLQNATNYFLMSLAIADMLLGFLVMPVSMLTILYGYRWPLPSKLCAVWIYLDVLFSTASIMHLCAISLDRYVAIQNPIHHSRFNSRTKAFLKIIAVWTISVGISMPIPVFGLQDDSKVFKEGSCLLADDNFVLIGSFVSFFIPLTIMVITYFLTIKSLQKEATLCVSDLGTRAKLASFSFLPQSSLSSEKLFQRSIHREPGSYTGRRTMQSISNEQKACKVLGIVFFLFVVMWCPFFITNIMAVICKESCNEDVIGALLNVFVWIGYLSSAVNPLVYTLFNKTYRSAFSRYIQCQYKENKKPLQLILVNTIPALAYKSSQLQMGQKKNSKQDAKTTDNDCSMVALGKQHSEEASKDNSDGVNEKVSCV

For assay [11] the target is unchanged. Description: 5-hydroxytryptamine receptor 2A (HTR2A) small molecule agonists, cell-based qHTS assay (AID 1963587). Note: nearly all actives have a fitted effect of over 30% in size. Note: potency is the fitted concentration of half-maximal effect. The procedure, abridged:
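CHO cells stably expressing human HTR2A, plated 18 h, loaded with calcium dye 1 h at 37 C. Agonist mode: compounds added and intracellular calcium fluorescence recorded kinetically for 2 min at 1 sec intervals.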

The target of assay [12] is Muscarinic acetylcholine receptor M1 (Homo sapiens) (UniProt P11229). The experiment in a line: Cholinergic receptor muscarinic 1 (CHRM1) small molecule agonists, cell-based qHTS assay (AID 1963589). Note: nearly all actives have a fitted effect of over 35% in size. The procedure, abridged:
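Measures agonist-induced intracellular calcium rise. Stable human CHRM1 CHO line, 1 h dye load at 37 C, compounds from DMSO, kinetic fluorescence read.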

Assay [13] can be described thus: cAMP Responsive Elements (CRE) small molecule agonists, cell-based qHTS assay (AID 1963590). The procedure, abridged: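 A CRE-responsive beta-lactamase reporter in HEK 293T cells was used. Treatment ran 3 h at 37 C; detection used LiveBLAzer B/G FRET substrate for 2 h at room temperature.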
A short description of assay [14]: cAMP Responsive Elements (CRE) small molecule antagonists, cell-based qHTS assay (AID 1963591; active = well fitted inhibition curve with a large enough effect in the signal ratio in the repeat runs, not every such curve was filed as active; the % refers to the signal ratio). In short, it runs like this: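 HEK293T cells carrying a CRE-driven beta-lactamase reporter receive compound and NKH477 (0.25 uM final) for 3 h. Fluorescence from LiveBLAzer B/G FRET substrate is read after 2 h at room temperature.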
The target of assay [15] is Beta-2 adrenergic receptor (Homo sapiens) (UniProt P07550). Description: Adrenergic beta2 receptor (ADRB2) small molecule antagonists, cell-based qHTS assay (AID 1963592). Note: series mostly up to about 92 µM; nearly all actives have a fitted effect of over 50% in size. In short, it runs like this: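 Cells (CHO, stable ADRB2 overexpression) incubated 18-20hr at 37C; compounds added from DMSO; agonist mix (1nM isoproterenol, 100uM IBMX, 25uM Ro-20-1724) added; 0.5hr RT; d2-cAMP and anti-cAMP-cryptate added; 1hr RT; 665/615 nm read.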
Sequence of Beta-2 adrenergic receptor (Homo sapiens) (P07550 whole entry, looked up): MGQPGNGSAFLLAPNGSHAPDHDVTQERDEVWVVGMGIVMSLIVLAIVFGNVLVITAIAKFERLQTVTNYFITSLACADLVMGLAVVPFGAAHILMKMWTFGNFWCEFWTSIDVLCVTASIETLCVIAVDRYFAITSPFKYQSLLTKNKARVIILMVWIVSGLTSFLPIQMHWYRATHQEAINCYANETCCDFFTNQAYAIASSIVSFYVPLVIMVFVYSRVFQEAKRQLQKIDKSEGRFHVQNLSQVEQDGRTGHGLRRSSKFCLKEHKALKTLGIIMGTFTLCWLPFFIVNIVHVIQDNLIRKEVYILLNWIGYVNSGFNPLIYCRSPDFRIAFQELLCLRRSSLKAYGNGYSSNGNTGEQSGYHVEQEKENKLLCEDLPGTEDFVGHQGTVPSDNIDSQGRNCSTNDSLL

Assay [16] addresses D(2) dopamine receptor (Homo sapiens) (UniProt P14416). Description: Dopamine D2 receptor (DRD2) small molecule agonists, cell-based qHTS assay (AID 1963594). Note: nearly all actives have a fitted effect of over 35% in size. Note: potency is the fitted concentration of half-maximal effect. The procedure, abridged:
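HEK293 cells stably expressing human DRD2, pre-treated with PDE inhibitor Ro20-1724 (0.1 mM final) and compound 10 min at room temperature, then stimulated with NKH477 (200nM […]) for 30 min. cAMP read by HTRF (665/620 nm).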

For assay [17] the target is unchanged. The experiment in a line: Dopamine D2 receptor (DRD2) small molecule antagonists, cell-based qHTS assay (AID 1963595; active = well fitted inhibition curve with a large enough effect in the signal ratio in the repeat runs, with a control signal flat; the % refers to the signal ratio; note: potency is the fitted concentration of half-maximal effect). In short, it runs like this:
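Antagonism was scored as restored cAMP in HEK293-DRD2 cells. These cells were stimulated with 200 nM NKH477 and 12 nM quinpirole for 30 min at room temperature, in the presence of 0.1 mM Ro20-1724.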

Assay [18] in a line: p53 small molecule agonists, cell-based qHTS assay with rat liver microsomes (AID 1963578). In short, it runs like this: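 With rat liver microsomes and NADPH present (0.5 mg/mL final each), p53RE-bla cells are treated with compound for 16 h at 37 C. LiveBLAzer detection mixture is then applied for 2 h at room temperature in the dark.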
Assay [19] in a line: p53 small molecule agonists, cell-based qHTS assay: qHTS cell viability counter screen (AID 1963581). Note: nearly all actives have a fitted effect of over 45% in size. The procedure, abridged: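 Following 5 h attachment, HCT-116 p53RE-bla cells took up compound for 16 h at 37 C; the reporter was read with B/G FRET substrate (2 h RT), and viability then via CellTiter-Glo ATP luminescence.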
For assay [20], the target named is Muscarinic acetylcholine receptor M1 (Homo sapiens) (UniProt P11229). The experiment in a line: Cholinergic receptor muscarinic 1 (CHRM1) small molecule antagonists, cell-based qHTS assay (AID 1963588). Note: nearly all actives have a fitted effect of over 40% in size. In short, it runs like this:
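CHRM1-CHO calcium-flux assay, antagonist mode. Cells were seeded 18 h, dye-loaded 1 h at 37 C and given compound for 5 min at RT, then acetylcholine was added at 50nM. FDSS fluorescence was read 3 min; 15 concentrations, three runs.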

Unmarked numbers belong to inactive results. Records with an inconclusive call do not appear. The source made the active and inactive calls. Unless noted, calls come from the whole dose curve.

Experimental findings from PubChem BioAssay (Tox21) are described below.

Sequence of KiSS-1 receptor (Homo sapiens) (Q969F8 whole entry, looked up): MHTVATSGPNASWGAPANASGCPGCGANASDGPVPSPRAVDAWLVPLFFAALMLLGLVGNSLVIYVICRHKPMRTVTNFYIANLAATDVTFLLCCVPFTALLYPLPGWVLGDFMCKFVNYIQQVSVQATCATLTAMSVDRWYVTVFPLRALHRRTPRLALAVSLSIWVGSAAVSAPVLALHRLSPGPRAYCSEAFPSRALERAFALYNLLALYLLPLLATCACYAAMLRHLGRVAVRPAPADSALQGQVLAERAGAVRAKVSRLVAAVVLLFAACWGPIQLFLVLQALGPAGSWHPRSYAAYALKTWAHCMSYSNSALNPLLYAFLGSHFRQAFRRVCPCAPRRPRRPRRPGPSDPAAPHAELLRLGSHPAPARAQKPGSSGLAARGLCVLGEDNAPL
Sequence of D(2) dopamine receptor (Homo sapiens) (P14416 whole entry, looked up): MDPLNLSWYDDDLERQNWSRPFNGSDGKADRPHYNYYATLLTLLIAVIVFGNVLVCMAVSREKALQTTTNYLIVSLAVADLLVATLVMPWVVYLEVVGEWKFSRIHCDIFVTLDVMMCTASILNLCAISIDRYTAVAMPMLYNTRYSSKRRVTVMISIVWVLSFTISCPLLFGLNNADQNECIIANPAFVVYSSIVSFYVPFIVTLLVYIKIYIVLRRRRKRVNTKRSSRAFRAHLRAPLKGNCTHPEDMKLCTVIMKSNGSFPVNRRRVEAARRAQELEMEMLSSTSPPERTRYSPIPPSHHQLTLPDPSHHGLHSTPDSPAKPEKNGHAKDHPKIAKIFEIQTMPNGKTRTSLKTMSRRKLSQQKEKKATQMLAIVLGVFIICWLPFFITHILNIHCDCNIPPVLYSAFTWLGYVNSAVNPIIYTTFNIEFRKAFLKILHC
Sequence of Muscarinic acetylcholine receptor M1 (Homo sapiens) (P11229 whole entry, looked up): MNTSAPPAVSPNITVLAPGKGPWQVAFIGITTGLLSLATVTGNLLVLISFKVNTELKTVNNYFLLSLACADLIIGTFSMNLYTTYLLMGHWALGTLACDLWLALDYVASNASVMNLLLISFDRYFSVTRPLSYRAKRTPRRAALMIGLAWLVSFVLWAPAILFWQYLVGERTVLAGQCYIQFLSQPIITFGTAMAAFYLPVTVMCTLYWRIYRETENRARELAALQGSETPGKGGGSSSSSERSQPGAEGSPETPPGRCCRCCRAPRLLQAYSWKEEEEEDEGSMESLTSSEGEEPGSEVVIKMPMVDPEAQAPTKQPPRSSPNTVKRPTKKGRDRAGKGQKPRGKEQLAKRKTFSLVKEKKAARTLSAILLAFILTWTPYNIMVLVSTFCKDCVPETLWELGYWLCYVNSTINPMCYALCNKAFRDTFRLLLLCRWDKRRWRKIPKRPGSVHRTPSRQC
Sequence of Gonadotropin-releasing hormone receptor (Homo sapiens) (P30968 whole entry, looked up): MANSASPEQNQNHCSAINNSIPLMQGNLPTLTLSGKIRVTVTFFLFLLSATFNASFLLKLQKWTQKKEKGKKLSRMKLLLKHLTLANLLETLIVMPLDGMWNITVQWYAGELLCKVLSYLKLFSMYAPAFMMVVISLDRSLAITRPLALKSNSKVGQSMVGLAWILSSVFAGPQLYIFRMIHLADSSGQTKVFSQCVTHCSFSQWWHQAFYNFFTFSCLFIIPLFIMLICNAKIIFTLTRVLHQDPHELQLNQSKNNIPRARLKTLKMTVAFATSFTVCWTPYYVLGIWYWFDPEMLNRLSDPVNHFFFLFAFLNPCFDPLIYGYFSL

On to `CC1(C)[C@H](C=C(Cl)Cl)[C@@H]1C(=O)O[C@@H](C#N)c1cccc(Oc2ccccc2)c1`, for which the Potency entry in assay [1], in assay [2], in [3], in [4], in assay [5] and in assay [6] was “inactive” throughout. Further, the Potency entry in assay [7], in assay [8], in assay [9], in assay [10], in assay [11] and in assay [12] was “inactive” in each case. In addition, the Potency entry in [13], in assay [14], in assay [15], in assay [16] and in assay [17] was “inactive” throughout.
Regarding `CNCC(=O)c1ccc(O)c(O)c1`, the Potency entry in assay [1], in assay [2], in [4], in assay [5], in [18] and in assay [7] was “inactive” each time. The Potency result in assay [8], in [19], in [9], in [10], in assay [11] and in assay [20] was “inactive” each time. The Potency entry in assay [12] and in assay [14] was “inactive” in each case. Further, the Potency in [3] is 5.35 µM (active); in assay [16] it was 26.6 µM (active); in assay [17], 26.6 µM (active).
`CSc1ccc(C(=O)C(C)(C)N2CCOCC2)cc1`: the Potency entry in assay [1], in assay [2], in [3], in [4], in [5] and in assay [6] was “inactive” in each case. In addition, the Potency entry in assay [8], in [19], in assay [9], in [10], in assay [11] and in assay [20] was “inactive” in each case. For the same compound, the Potency entry in assay [12], in [13], in assay [16] and in assay [17] was “inactive” in each case.
With `CC(C)(C)OO`, the Potency entry in assay [1], in [2], in assay [3], in [4], in [5] and in assay [6] was “inactive” throughout. For the same compound, the Potency entry in assay [8], in [9], in assay [10], in assay [11], in assay [20] and in assay [12] was “inactive” in each case. The Potency entry in assay [13], in [14], in assay [15], in assay [16] and in assay [17] was “inactive” throughout.
`O=[N+]([O-])c1ccc2ccc3cccc4ccc1c2c34`: the Potency result in assay [1], in assay [3], in [4], in assay [5], in assay [6] and in assay [7] was “inactive” throughout. The Potency entry in assay [8], in [19], in assay [10], in assay [11], in [20] and in assay [12] was “inactive” throughout. The Potency result in assay [13], in [14], in assay [15] and in [16] was “inactive” throughout. Also, in [2], the Potency is 61.1 µM (active).
For the compound `CCCN(CCC)C(=O)Cc1c(-c2ccc(Cl)cc2)nc2ccc(Cl)cn12`, the Potency result in assay [1], in [2], in assay [3], in [4], in [5] and in [6] was “inactive” throughout. For the same compound, the Potency result in assay [7], in [8], in assay [9], in [11], in assay [20] and in [12] was “inactive” throughout. Moreover, the Potency result in assay [16] and in [17] was “inactive” in each case.
`CC(C)N(C(=O)COc1nnc(C(F)(F)F)s1)c1ccc(F)cc1`: the Potency result in assay [1], in [2], in assay [3], in assay [4], in [5] and in assay [18] was “inactive” throughout. The Potency result in [7], in [8], in assay [19], in assay [9], in [10] and in [11] was “inactive” in each case. Further, the Potency entry in assay [20], in assay [12], in assay [13], in [16] and in [17] was “inactive” each time.
On to `CCN(CC)CCOC(=O)C(O)(c1ccccc1)c1ccccc1`, for which the Potency result in assay [1], in assay [2], in assay [3], in [4], in assay [5] and in assay [6] was “inactive” each time. For the same compound, the Potency result in assay [7], in assay [19], in [9], in [13], in assay [14] and in [15] was “inactive” in each case. Further, the Potency entry in [16] and in assay [17] was “inactive” throughout. Also, in assay [11], the Potency is 1.34 µM (active).
